Inconclusive results are not listed. Active and inactive are the calls of the source. Unless noted, no cut-off is given here; in the data, nearly all actives have AC50 up to about 26 µM.
Legend:
[1] = viability loss in pontine glioma line – cell-based, SU-DIPG-XVII, MIPE5.0, CellTiter-Glo, qHTS, dose response (AID 1347060); conditions: CellTiter-Glo ATP luminescence;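 for AC50: cells exposed to compound for 48 hours before viability readout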
[2] = viability loss in pontine glioma line – cell-based, SU-DIPG-XXV, MIPE5.0, CellTiter-Glo, qHTS, dose response (AID 1347065); conditions: CellTiter-Glo ATP luminescence;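 note: cells exposed to compound for 48 hours before ATP readout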
[3] = JHH-DIPG-1 glioma cell viability, MIPE5.0 library, CellTiter-Glo luminescence, qHTS (AID 1347067); conditions: JHH-DIPG-1 glioma viability, CellTiter-Glo ATP luminescence;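 note: cells exposed to compound for 48 hours before readout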
[4] = growth inhibition of DIPG cells – cell-based, MIPE5.0 library, qHTS (AID 1347068; cut-off not given, nearly all actives have IC50 up to about 30 µM;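 for IC50: cells exposed to compound for 48 hours before viability readout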); conditions: SU-DIPG-XXV viability
[5] = viability loss with induced miR-34 in A549 – imaging, A549 dox-inducible miR-34, nuclei and caspase counts, primary screen (AID 1347080;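 active = compounds whose cell count with miR-34 switched on is under 0.7 times the count with it off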); conditions: A549 miR-34 inducible, Hoechst nuclei count, 48 h
[6] = compounds altering HSF1 focus formation in cells – imaging, Selleck Cancer Library (AID 1347162; in the data active = plate-normalised HSF1 focus index below about 0.46); conditions: human cells, HSF1 nuclear foci imaging, at 10 µM; SSMD: measured here: HSF1 foci SSMD mean; cell count: measured here: cell number; plate-normalised HSF1 focus index: stronger effect = lower value
[7] = MELAS cybrid and Rieske KO viability enhancers – cell-based, MELAS cybrids, Rieske KO mouse fibroblasts, CellTiter-Glo, primary screen (AID 1508586;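 active = mean z-score across replicates of 1.96 or higher in either the MELAS or the Rieske mutant cell line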;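 note: z relative to plate mean and SD of compound and empty wells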); conditions: low glucose
[8] = drug combination growth inhibition, ovarian cancer – cell-based, oncology-focused library, rucaparib conditional, profiling panel (AID 1508598;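 active = normalized viability below 100% at a tested concentration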); conditions: patient-derived ovarian cancer cells, CellTiter-Glo viability, 144 h, stronger effect = lower value
[9] = blockers of cellular phospholipid synthesis – cell-based, LOPAC library, screen 4, primary screen (AID 1347384; call rule not given here); conditions: animal cells, phospholipid biosynthesis inhibition screen; at 10 µM
[10] = galactose survival enhancers in mitochondrial complex I cybrids – cell-based, galactose medium, ATP luminescence, primary screen (AID 1645843;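 active = z-score of at least 1.8 in each of two replicates, scored against plate mean and spread of sample wells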;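 note: positive z means more ATP and so rescue of galactose-driven cybrid death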); conditions: complex I mutant cybrid cells, 72 h, stronger effect = higher value
[11] = stronger effect = lower value, cell number ratio, induced over uninduced
[12] = measured here: relative caspase fold change +Dox/-Dox
[13] = measured here: total cells with miR-34 induction, stronger effect = lower value
[14] = measured here: total cells without miR-34 induction
[15] = MELAS cybrid survival, CellTiter-Glo 48 h, stronger effect = higher value
[16] = Rieske KO mouse fibroblast survival, CellTiter-Glo 72 h

CCC(CC)CC1(C(=O)Nc2ccccc2SC(=O)C(C)C)CCCCC1
9550: cell count [5, 13]
10700: cell count [5, 14]
1.25: z-score [7, 16]
active: viability ([8]; at 0.000305 µM, OCI-P5x cells, with rucaparib 20 µM, 100% = cells with rucaparib alone) 92.5% | viability ([8]; at 0.000305 µM, OCI-P5x cells, without rucaparib) 91.2% | viability ([8]; at 0.00122 µM, OCI-P5x cells, with rucaparib 20 µM, 100% = cells with rucaparib alone) 97.3% | viability ([8]; at 0.00122 µM, OCI-P5x cells, without rucaparib) 96% | viability ([8]; at 0.00488 µM, OCI-P5x cells, without rucaparib) 99.6% | viability ([8]; at 0.313 µM, OCI-C5x cells, with rucaparib 10 µM, 100% = cells with rucaparib alone) 99.9%
inactive: outcome [1] | outcome [2] | outcome [3] | outcome [4] | fold change [5, 11] 0.89 | plate-normalised HSF1 focus index [6] 1.09 | z-score [7, 15] -0.325 | viability ([8]; at 0.000305 µM, OCI-C5x cells, with rucaparib 10 µM, 100% = cells with rucaparib alone) 115% | viability ([8]; at 0.000305 µM, OCI-C5x cells, without rucaparib) 112% | viability ([8]; at 0.00122 µM, OCI-C5x cells, with rucaparib 10 µM, 100% = cells with rucaparib alone) 109% | viability ([8]; at 0.00122 µM, OCI-C5x cells, without rucaparib) 105% | viability ([8]; at 0.00488 µM, OCI-C5x cells, with rucaparib 10 µM, 100% = cells with rucaparib alone) 111% | viability ([8]; at 0.00488 µM, OCI-C5x cells, without rucaparib) 114% | viability ([8]; at 0.00488 µM, OCI-P5x cells, with rucaparib 20 µM, 100% = cells with rucaparib alone) 101% | viability ([8]; at 0.0195 µM, OCI-C5x cells, with rucaparib 10 µM, 100% = cells with rucaparib alone) 127% | viability ([8]; at 0.0195 µM, OCI-C5x cells, without rucaparib) 110% | viability ([8]; at 0.0195 µM, OCI-P5x cells, with rucaparib 20 µM, 100% = cells with rucaparib alone) 104% | viability ([8]; at 0.0195 µM, OCI-P5x cells, without rucaparib) 108% | viability ([8]; at 0.0781 µM, OCI-C5x cells, with rucaparib 10 µM, 100% = cells with rucaparib alone) 110% | viability ([8]; at 0.0781 µM, OCI-C5x cells, without rucaparib) 115% | viability ([8]; at 0.0781 µM, OCI-P5x cells, with rucaparib 20 µM, 100% = cells with rucaparib alone) 104% | viability ([8]; at 0.0781 µM, OCI-P5x cells, without rucaparib) 103% | viability ([8]; at 0.313 µM, OCI-C5x cells, without rucaparib) 121% | viability ([8]; at 0.313 µM, OCI-P5x cells, with rucaparib 20 µM, 100% = cells with rucaparib alone) 107% | viability ([8]; at 0.313 µM, OCI-P5x cells, without rucaparib) 103% | viability ([8]; at 1.25 µM, OCI-C5x cells, with rucaparib 10 µM, 100% = cells with rucaparib alone) 113% | viability ([8]; at 1.25 µM, OCI-C5x cells, without rucaparib) 126% | viability ([8]; at 1.25 µM, OCI-P5x cells, with rucaparib 20 µM, 100% = cells with rucaparib alone) 107% | viability ([8]; at 1.25 µM, OCI-P5x cells, without rucaparib) 102% | viability ([8]; at 5 µM, OCI-C5x cells, with rucaparib 10 µM, 100% = cells with rucaparib alone) 110% | viability ([8]; at 5 µM, OCI-C5x cells, without rucaparib) 120% | viability ([8]; at 5 µM, OCI-P5x cells, with rucaparib 20 µM, 100% = cells with rucaparib alone) 103% | viability ([8]; at 5 µM, OCI-P5x cells, without rucaparib) 108%
1.84: SSMD [6]
6890: cell count [6]
0.858: fold change [5, 12]

COC1CCC(N2C(=O)CNc3ncc(-c4ccc(C(C)(C)O)nc4)nc32)CC1 (stereo unspecified)
active: AC50 [1] 9.34 µM | AC50 [2] 11.8 µM | AC50 [3] 16.6 µM | IC50 [4] 14.8 µM

O=c1c(-c2ccc(O)cc2)coc2c([C@@H]3O[C@H](CO)[C@@H](O)[C@H](O)[C@H]3O)c(O)ccc12
inactive: outcome [1] | outcome [2] | outcome [3] | outcome [4]

Cc1cc(C)c(S(=O)(=O)N(CCc2cccc(Br)c2)Cc2ccc(-c3cccc(S(C)(=O)=O)c3)cc2)c(C)c1
inactive: outcome [1] | outcome [2] | outcome [3] | outcome [4]

COC(=O)c1ccc([C@H]2c3[nH]c4ccccc4c3C[C@H](C(=O)OC)N2C(=O)CCl)cc1
active: AC50 [1] 13.2 µM | AC50 [2] 5.25 µM | AC50 [3] 2.35 µM | IC50 [4] 14.8 µM

N[C@@H](CCC(=O)O)C(=O)N[C@@H](Cc1c[nH]c2ccccc12)C(=O)O
inactive: outcome [1] | outcome [2] | outcome [3] | outcome [4]

O=C(Nc1ccc2c(c1)CCN(Cc1ncn[nH]1)C2)c1ccccc1-c1ccc(C(F)(F)F)cc1
inactive: outcome [1] | outcome [2] | outcome [3] | outcome [4] | fold change [5, 11] 1.03 | outcome [9] | z-score [10] 0.755
7840: cell count [5, 14]
8100: cell count [5, 13]
1.06: fold change [5, 12]

CC[C@@H](Oc1cccc(CN(CCCOc2ccc(OC)cc2)c2nc3ccccc3o2)c1)C(=O)O
inactive: outcome [1] | outcome [2] | outcome [3] | outcome [4]

COCCNc1cc(NC(=O)N2CCCc3cc(CN4CCN(C)CC4=O)c(C=O)nc32)ncc1C#N
inactive: outcome [1] | outcome [2] | outcome [3] | outcome [4]

Cc1cc(N2CCOCC2)ccc1Nc1nc(NC2CCCCC2)c2[nH]cnc2n1
-2.79: z-score [7, 16]
0.505: fold change [5, 12]
4100: cell count [5, 14]
active: AC50 [1] 2.35 µM | AC50 [2] 7.42 µM | AC50 [3] 14.8 µM | IC50 [4] 20.9 µM
inactive: fold change [5, 11] 0.907 | z-score [7, 15] -0.538
3720: cell count [5, 13]

CCN(C)S(=O)(=O)Nc1ccc(F)c(C(=O)c2c[nH]c3ncc(-c4cnc(C5CC5)nc4)cc23)c1F
active: AC50 [1] 14.8 µM | AC50 [2] 7.42 µM | AC50 [3] 16.6 µM | IC50 [4] 16.6 µM

CCOc1cc(C(=O)N2CCC(N3CCN(C)CC3)CC2)ccc1Nc1ncc2c(n1)N(C1CCCC1)c1ccccc1C(=O)N2C
active: AC50 [1] 23.5 µM | AC50 [2] 20.9 µM | AC50 [3] 26.3 µM | IC50 [4] 20.9 µM

N=C(N)c1ccc2nc(-c3cc(CC(=O)N[C@@H](CC(=O)O)C(=O)O)cc(-c4cc(S(N)(=O)=O)ccc4O)c3O)[nH]c2c1
inactive: outcome [1] | outcome [2] | outcome [3] | outcome [4]

CN[C@@H](C)C(=O)N[C@H](C(=O)N1CCC[C@H]1c1nc(C(=O)c2ccc(F)cc2)cs1)C1CCCCC1
inactive: outcome [1] | outcome [2] | outcome [3] | outcome [4]

O=C(NCC(=O)N1CC[C@H](NC2CCC(O)(c3ccc(-c4ncccn4)cn3)CC2)C1)c1cccc(C(F)(F)F)c1 (stereo partly specified)
inactive: outcome [1] | outcome [2] | outcome [3] | outcome [4]

CC(C)(C)Sc1c(CC(C)(C)C(=O)O)n(Cc2ccc(Cl)cc2)c2ccc(OCc3ccc4ccccc4n3)cc12
active: AC50 [1] 20.9 µM | AC50 [2] 20.9 µM | AC50 [3] 18.6 µM
inactive: outcome [4]

CCn1c(=O)c(-c2ccc(Cl)cc2Cl)cc2cnc(Nc3ccc(N4CCNCC4)c(F)c3)nc21
inactive: outcome [3] | outcome [4]
active: AC50 [1] 0.59 µM | AC50 [2] 0.59 µM

Cc1cc(Nc2cc(N)ncn2)c(=O)n2c1C(=O)NC21CCCCC1
inactive: outcome [1] | outcome [2] | outcome [3] | outcome [4]

C=CC(=O)N1CCC[C@H](n2c(=O)n(-c3ccc(Oc4ccccc4)cc3)c3c(N)ncnc32)C1
active: AC50 [1] 0.59 µM | AC50 [2] 7.42 µM | AC50 [3] 0.742 µM
inactive: outcome [4]

CNCCCOc1cc(F)c(-c2c(Cl)nc3ncnn3c2N[C@@H](C)C(F)(F)F)c(F)c1
active: AC50 [1] 0.0833 µM | AC50 [2] 0.118 µM | AC50 [3] 0.105 µM | IC50 [4] 0.235 µM

C=CC(=O)Nc1cccc(C)c1Nc1ncc2cc(-c3c(Cl)c(OC)cc(OC)c3Cl)ccc2n1
active: AC50 [1] 14.8 µM | AC50 [2] 9.34 µM | AC50 [3] 13.2 µM | IC50 [4] 9.34 µM

COc1cc2c(NC3CCN(C)CC3)nc(N3CCCN(C)CC3)nc2cc1OCCCN(C)C
inactive: outcome [1] | outcome [2] | outcome [3] | outcome [4]

— PubChem BioAssay
